LmPK inh – blocks Leishmania mexicana pyruvate kinase activity | purified LmPK, Kinase-Glo ATP luminescence, 1 h | Potency, µM (top dose mostly 57.5 µM), actives largely listed as inhibitors | actives 0.37% (n = 290,000)
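0.1 nM LmPK, 0.5 mM PEP, 0.1 mM ADP; 50 mM imidazole pH 7.2, 7 mM MgCl2, 50 mM KCl; 1 h RT. Kinase-Glo luminescence readout, normalized to no-enzyme (full inhibition) and uninhibited wells.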
FBPA Giardia inh – blocks Giardia fructose-bisphosphate aldolase activity; Potency, µM (highest dose often 59.6 µM), actives largely listed as inhibitors; purified Giardia FBPA; A8B2U2; actives 0.71% (n = 290,000); note: nearly all actives have a fitted effect of over 55% in size
Target sequence (A8B2U2 whole entry, looked up): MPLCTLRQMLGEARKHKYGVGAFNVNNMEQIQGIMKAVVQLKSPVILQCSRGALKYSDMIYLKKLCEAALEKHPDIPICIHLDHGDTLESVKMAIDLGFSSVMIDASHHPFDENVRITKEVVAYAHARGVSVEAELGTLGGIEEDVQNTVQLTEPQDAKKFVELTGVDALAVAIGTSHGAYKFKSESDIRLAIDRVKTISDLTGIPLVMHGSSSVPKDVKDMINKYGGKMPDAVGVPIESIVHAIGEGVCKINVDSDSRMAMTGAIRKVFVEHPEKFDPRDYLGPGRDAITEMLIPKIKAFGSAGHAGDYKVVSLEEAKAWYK
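40 nM FBPA preincubated 10 min at RT with compound (up to 57.5 uM final), then substrate plus GAPDH/TPI/NAD/arsenate coupling and diaphorase/resazurin added. Fluorescence read after 20 min at RT, 525/598 nm.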
TbPYK inhibitor – blocks Trypanosoma brucei pyruvate kinase; Q57TT1; TbPYK enzyme, Kinase-Glo Plus ATP luminescence, 45 min; Potency, µM (series often up to 76.8 µM), actives largely listed as inhibitors; actives 0.12% (n = 410,000); AID 624173; note: nearly all actives have a fitted effect of over 50% in size
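Enzyme and substrate buffer are dispensed first and compound is pin-transferred. ADP at 130 uM final then starts the reaction, which runs 45 min at room temperature. Detection reagent is added for 10 min before luminescence is imaged.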
RE007 growth inh – less growth of the S. pombe RE007 Vpr strain; S. pombe RE007 Vpr strain, BacTiter-Glo ATP luminescence, 24 h; Potency, µM (doses to about 92.2 µM), hits mostly inhibitors; actives 0.21% (n = 360,000); AID 651644; active = well fitted falling curve with a large enough effect; inconclusive = small, poorly fitted or top-dose-only effect; inactive = no such curve, though single readings can be large or run the other way; note: nearly all actives have a fitted effect of over 50% in size
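Fission yeast strain RE007, carrying one chromosomally integrated HIV-1 vpr copy, was seeded at OD 0.01 in PMG+AL medium with 23 nL pinned compound. After 24 h at 30 °C and 99% humidity, viability was read by BacTiter-Glo luminescence.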
NS1 function inh – blocks influenza NS1 protein function. actives 0.4% (n = 270,000). Potency, µM (titrated, usually from 46.1 µM); calls by dose curve; note: actives are rising curves; nearly all actives have a fitted effect of over 50% in size
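OD600 was taken as the measure of yeast growth restored by compound in an NS1-expressing S. cerevisiae strain. Cells had been washed out of glucose medium and diluted 1:100 into galactose -URA medium, pH 6.0.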
Sm TGR block – inhibitors of Schistosoma mansoni thioredoxin glutathione reductase; purified TGR, DTNB reduction, TNB absorbance 405 nm; Potency, µM (series often up to 114 µM), most hits filed as inhibitors; actives 3% (n = 360,000); AID 485364; note: nearly all actives have a fitted effect of over 60% in size
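Kinetic colorimetric format: TGR-catalysed, NADPH-driven DTNB reduction monitored via TNB absorbance. Enzyme dispensed at 20 nM; compound exposure 15 min at room temperature before reaction start.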
A number is an active result; [ ] = another dose, or the depositor's remark. A selection: hits, their analogues and other compounds. The true share with any hit is near 3.5%. Unless noted, calls come from the whole dose curve; as a rule, active = well fitted curve in the direction sought with a large enough effect; inconclusive = small, poorly fitted or top-dose-only effect, or another doubt; inactive = no such curve, though single readings can be large; an effect the other way counts as inactive or inconclusive.

Results for Cc1c(Cl)cccc1NC(=O)c1cc(S(=O)(=O)N2CCCCC2)cn1C ?
TbPYK inhibitor: inactive; Sm TGR block: inactive

Results for CC(=O)c1ccc(NC(=O)CCc2c(C)nn(-c3ccc4nncn4n3)c2C)cc1 ?
TbPYK inhibitor: inactive; Sm TGR block: inactive

Results for COc1ccccc1NC(=S)NC(=O)/C=C/c1ccco1 ?
LmPK inh: inactive; FBPA Giardia inh: inactive; TbPYK inhibitor: inactive; RE007 growth inh: inactive; NS1 function inh: inactive; Sm TGR block: 18µM

How did Cc1ccc(S(=O)(=O)NCC23C=CC(O2)C2C(=O)N(c4ccccc4)C(=O)C23)cc1 (stereo not given) do in these assays?
LmPK inh: inactive; FBPA Giardia inh: inactive; TbPYK inhibitor: inactive; RE007 growth inh: 8.9µM; NS1 function inh: inactive; Sm TGR block: 3.2µM

How did Cc1ccc2nc(CSc3nnc(NC(=O)CC(C)C)s3)cc(=O)n2c1 do in these assays?
TbPYK inhibitor: inactive; Sm TGR block: inactive

How did COc1ccc(C)cc1NCc1cccc(OC)c1OC do in these assays?
LmPK inh: inactive; FBPA Giardia inh: inconclusive; TbPYK inhibitor: inactive; RE007 growth inh: inactive; NS1 function inh: inactive; Sm TGR block: inactive

Results for Cc1cccc(-n2c(C)cc(C(=O)C(=O)Nc3ccccc3F)c2C)c1C ?
TbPYK inhibitor: inactive; Sm TGR block: inactive

Results for CCOc1ccccc1C(=O)Nc1ccc(S(=O)(=O)Nc2nccc(C)n2)cc1 ?
LmPK inh: inactive; FBPA Giardia inh: inconclusive; TbPYK inhibitor: inactive; RE007 growth inh: inactive; NS1 function inh: inactive; Sm TGR block: 31.6µM

What do the screens show for `O=C(c1ccc(-c2ccc([N+](=O)[O-])cc2)o1)N1CCCCCCC1`?
TbPYK inhibitor: inconclusive; RE007 growth inh: inactive; Sm TGR block: 20µM

How did O=C1CC(N2CCOCC2)C(=O)N1c1ccc(Cl)cc1 (stereo not given) do in these assays?
LmPK inh: inactive; FBPA Giardia inh: inactive; TbPYK inhibitor: inactive; RE007 growth inh: inconclusive; NS1 function inh: inactive; Sm TGR block: 22µM

What do the screens show for `CC(=O)N1CCN(C(=O)CC2OC(=O)c3ccccc32)CC1` (stereo not given)?
LmPK inh: inactive; FBPA Giardia inh: inactive; TbPYK inhibitor: inactive; RE007 growth inh: 44.7µM; NS1 function inh: inactive; Sm TGR block: inconclusive

Results for Cc1ccc(/C=C/C(=O)N2CC(=O)Nc3ccccc32)o1 ?
LmPK inh: inactive; FBPA Giardia inh: inconclusive; TbPYK inhibitor: inconclusive; RE007 growth inh: inactive; NS1 function inh: inactive; Sm TGR block: 8.91µM

What do the screens show for `COC(=O)CCCC1=CC2=C(c3ccccc3)C(=O)C(C)(OC(=O)C3CCCC3)C(=O)C2=CN1Cc1ccc2c(c1)OCO2` (stereo not given)?
LmPK inh: inactive[11.5 µM]; FBPA Giardia inh: inconclusive; TbPYK inhibitor: inactive; RE007 growth inh: inactive; NS1 function inh: inactive; Sm TGR block: 18µM

How did CCCC[C@]12Cc3ccccc3C(O1)c1c(cc(-c3ccccc3)oc1=O)O2 do in these assays?
LmPK inh: inactive[11.5 µM]; FBPA Giardia inh: 2µM; NS1 function inh: inactive; Sm TGR block: 3.2µM

What do the screens show for `Cc1ccc(-c2c(C)n3c4c(=O)n(C)c(=O)n(C)c4nc3n2CCCO)cc1`?
TbPYK inhibitor: inactive; Sm TGR block: inactive

Results for N#CCCCS(=O)(=O)c1nc2ccccc2s1 ?
FBPA Giardia inh: inactive

How did Cc1ccc(-c2nc(CN(CC3CCC3)CC3CCCO3)c(C)o2)s1 (stereo not given) do in these assays?
LmPK inh: inactive; FBPA Giardia inh: inactive; TbPYK inhibitor: inactive; RE007 growth inh: inactive; NS1 function inh: inactive; Sm TGR block: 56µM

What do the screens show for `Cc1ccc(C)c(OCc2cc(C(=O)N3CCN(C(=O)c4ccco4)CC3)no2)c1`?
LmPK inh: inactive; TbPYK inhibitor: inactive; RE007 growth inh: inactive; NS1 function inh: inactive; Sm TGR block: inactive

How did CC(C)Oc1ccc(C2c3c(oc4ccccc4c3=O)C(=O)N2CCCN2CCOCC2)cc1 (stereo not given) do in these assays?
LmPK inh: inactive; FBPA Giardia inh: inactive; TbPYK inhibitor: inactive; RE007 growth inh: inactive; NS1 function inh: inactive; Sm TGR block: 40µM

How did CC(=O)c1ccc2c(c1)C1C=CCC1C(c1ccncc1)N2 (stereo not given) do in these assays?
LmPK inh: inactive; FBPA Giardia inh: inconclusive; TbPYK inhibitor: inactive; RE007 growth inh: inactive; NS1 function inh: inactive; Sm TGR block: inconclusive

How did COc1ccc2nc(Cl)c(C3CC(c4ccco4)=NN3C(=O)CCC(=O)O)cc2c1 (stereo not given) do in these assays?
LmPK inh: inactive; FBPA Giardia inh: inactive; TbPYK inhibitor: inactive; RE007 growth inh: inactive; NS1 function inh: inactive; Sm TGR block: inconclusive

Results for Cc1ccc2cc(C3CC(c4ccco4)=NN3C(=O)CCCC(=O)O)c(Cl)nc2c1 (stereo not given) ?
LmPK inh: inactive; FBPA Giardia inh: inactive; TbPYK inhibitor: inactive; RE007 growth inh: inactive; NS1 function inh: inactive; Sm TGR block: inconclusive

How did COc1ccc(-c2nc(CNC(=O)NC3CCCCC3)c(C)o2)c(OC)c1 do in these assays?
TbPYK inhibitor: inactive; Sm TGR block: inactive

Results for Cc1cc2nc3ccc(=[N+](C)C)cc-3sc2cc1N ?
LmPK inh: 14µM; FBPA Giardia inh: inconclusive; TbPYK inhibitor: inconclusive; RE007 growth inh: inconclusive; NS1 function inh: inactive; Sm TGR block: inconclusive

What do the screens show for `C=C(C)CN(CC)C(=O)CC1C(=O)NCCN1CC(C)(C)C` (stereo not given)?
LmPK inh: inactive; FBPA Giardia inh: inactive; TbPYK inhibitor: inactive; RE007 growth inh: inactive; NS1 function inh: inactive; Sm TGR block: 39.8µM

Results for COc1cccc(C(=O)NC2CC(=O)N(c3ccc4c(c3)OCCO4)C2)c1OC (stereo not given) ?
TbPYK inhibitor: inactive; Sm TGR block: inactive

Results for CCN1CC2=C(OC(N)=C(C#N)C2c2ccccc2)/C(=C\c2ccccc2)C1 (stereo not given) ?
LmPK inh: inactive; FBPA Giardia inh: inconclusive; TbPYK inhibitor: inactive; RE007 growth inh: inactive; NS1 function inh: inactive; Sm TGR block: inconclusive

How did COC(=O)c1ccccc1NC(=O)c1nc(S(=O)(=O)Cc2ccccc2F)ncc1Cl do in these assays?
TbPYK inhibitor: inactive; Sm TGR block: inactive

What do the screens show for `C=CCN1C(=O)/C(=C\c2ccc(N3CCOCC3)o2)C(=O)NC1=S`?
LmPK inh: inactive; FBPA Giardia inh: inactive; TbPYK inhibitor: inconclusive; NS1 function inh: inactive; Sm TGR block: 50µM

What do the screens show for `CCOc1cc(CN2CCN(c3cccc(C(F)(F)F)c3)CC2)ccc1O`?
LmPK inh: inactive; FBPA Giardia inh: inconclusive; TbPYK inhibitor: inactive; RE007 growth inh: inactive; NS1 function inh: inactive; Sm TGR block: 44.7µM

Results for O=C1CC(c2ccco2)=Nc2ccccc2N1 ?
LmPK inh: inactive; FBPA Giardia inh: inactive; TbPYK inhibitor: inactive; RE007 growth inh: inactive; NS1 function inh: inactive; Sm TGR block: 44.7µM

What do the screens show for `CCC(=O)N1CCc2cc(S(=O)(=O)NC(Cc3ccccc3)C(=O)Nc3ccc(Cl)cc3)ccc21` (stereo not given)?
TbPYK inhibitor: inactive; Sm TGR block: inactive

Results for C=CCNc1oc(-c2cccs2)nc1S(=O)(=O)c1ccccc1 ?
LmPK inh: inactive; FBPA Giardia inh: inactive; TbPYK inhibitor: inactive; RE007 growth inh: inactive; NS1 function inh: inactive; Sm TGR block: inactive

Screening results (PubChem)
